From PubChem
Sampled rows, rich in hits. Any-hit rate of the full collection: about 2.9%.
MEKK3 PB1 HTS = raises or lowers MEK5 binding to the human MEKK3 PB1 domain | Q99759 | bead-based flow cytometry, Alexa488-MEK5 binding to MEKK3; actives lie on both sides; 0 = blocked by unlabeled MEK5, 100 = vehicle | binding response (% of control), % at 10 µM | 1.4% of 290,000 active | AID 1529;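 active means binding response more than 3 SD above or below the average of its plate-row segment, actives on both sides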;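 further: Alexa488 bead fluorescence after subtracting the streptavidin-only scavenger bead signal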
dFosB activator = mouse delta FosB homodimer activation | activation, % at 25 µM | P13346 | 0.99% of 340,000 active | purified delta FosB, TAMRA-CDK5 oligo fluorescence polarization; percent of positive-control signal above neutral wells;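 active means mean activation above about 17%, with every replicate also reaching it, limit read from the data, passing the limit was not always enough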
Target sequence (P13346 whole entry, looked up): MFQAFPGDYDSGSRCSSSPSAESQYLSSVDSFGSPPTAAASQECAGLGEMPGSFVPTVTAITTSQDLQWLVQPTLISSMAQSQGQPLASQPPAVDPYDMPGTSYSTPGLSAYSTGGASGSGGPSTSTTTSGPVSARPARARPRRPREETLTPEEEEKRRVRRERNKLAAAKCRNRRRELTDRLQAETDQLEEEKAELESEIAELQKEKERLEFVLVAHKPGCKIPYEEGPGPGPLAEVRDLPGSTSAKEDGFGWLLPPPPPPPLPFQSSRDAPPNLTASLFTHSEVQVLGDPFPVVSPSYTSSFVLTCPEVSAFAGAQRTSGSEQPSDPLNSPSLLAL
MEKK2wt PB1 HTS = raises or lowers MEK5 binding to wildtype human MEKK2 PB1 domain; Q9Y2U5; bead flow cytometry, Alexa488-MEK5 binding to MEKK2 WT; actives lie on both sides; binding response (% of control), % at 10 µM; 1.1% of 290,000 active; AID 1531; in the data active means binding response below about 67% or above about 130%
MEKK2mut PB1 HTS = signal of MEK5 binding to mutant human MEKK2 PB1 domain | bead flow cytometry, Alexa488-MEK5 binding to MEKK2 mutant | percent response, % at 10 µM | 0.35% of 290,000 active; in the data active means percent response above about 24%, passing the limit was not always enough
DNA FID counter = counter-screen for HCV NS3 helicase inhibitors: DNA intercalator displacement | inhibition, % at 7.9 µM | 0.17% of 290,000 active | DNA fluorescent intercalator displacement, fluorescence; in the data active means inhibition above about 37%;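 further: 0% = vehicle and 100% = reference compound; higher means more ethidium bromide displaced from hairpin DNA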
MEKK2wt confirm = raises or lowers MEK5 binding to wildtype human MEKK2, retest. shares compounds with MEKK3 PB1 HTS. bead flow cytometry, Alexa488-MEK5 binding to MEKK2 WT; actives lie on both sides. binding response (% of control), % at 10 µM. 2.4% of 5,900 active. AID 1892; in the data active means binding response below about 16% or above about 210%; inactive means in between
MEKK2mut-MEK5 = signal of MEK5 binding to mutant human MEKK2, retest. shares compounds with MEKK3 PB1 HTS. bead flow cytometry, Alexa488-MEK5 binding to MEKK2 mutant. percent response, % at 10 µM. 2% of 5,900 active; in the data active means percent response mostly above about 71%, no sharp cut-off; inactive means mostly below about 38%;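 further: higher means compound restores mutant binding toward wildtype level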
MEKK3 confirm = confirmation of inhibitors of MEK5 binding to human MEKK3; AID 1894; 1.8% of 5,900 active; binding response (% of control), % at 10 µM; bead flow cytometry, Alexa488-MEK5 binding to MEKK3; stronger effect = lower value; shares compounds with MEKK3 PB1 HTS;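 active means binding response below 72% of control, or above a set upper limit, though filed actives all read lower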;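 further: 100% = DMSO only wells and 0% = binding blocked by excess unlabeled MEK5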
The depositor's hits bear a star; / = no result given; [ ] = remark or other dose.

SMILES | MEKK3 PB1 HTS | dFosB activator | MEKK2wt PB1 HTS | MEKK2mut PB1 HTS | DNA FID counter | MEKK2wt confirm | MEKK2mut-MEK5 | MEKK3 confirm
COc1ccc(/C=C2\SC(N3CCc4ccccc4C3)=NC2=O)cc1 | 131* | -35 | 103 | 1 | -24 | 95 | -10 | 99
COCCN(C(=S)Nc1ccc(OC)cc1)C1CCN(C(C)C)CC1 | 134* | -3 | 109 | 1 | -4 | 100 | 7 | 105
CCn1c(SCC(=O)NCCc2ccccc2)nc2sc3c(c2c1=O)CCN(C)C3 | 107 | -4 | 102 | 4 | 9 | / | / | /
COC(=O)c1sccc1-c1ccc(/C=N/OC(=O)c2ccccc2)o1 | 96 | -7 | 92 | -2 | 1 | / | / | /
CCC[C@H](CN[C@@H](CNC)[C@H](C)CC)NCCc1cc(C(F)(F)F)cc(C(F)(F)F)c1 | 104 | 14 | 158* | 8 | 39* | 176 | 47 | 110
Cc1ccc(-c2nc(C(=O)NCCCN(C)C)cc3c2[nH]c2ccccc23)cc1 | 103 | 5 | 146* | 21 | 18 | 156 | 42 | 109
CCN1CCN(Cc2ccc(NC(=O)c3cc(NC(=O)c4ccc5n[nH]nc5c4)cc(OC)c3)cc2C(F)(F)F)CC1 | 113 | -30 | 118 | 13 | / | / | / | /
CC1(C)O[C@@H]2[C@H](O1)[C@@H](COS(=O)(=O)O)O[C@H]2n1cc(Br)c(=O)[nH]c1=O | / | -13 | / | / | / | / | / | /
O=C(Cn1nc(-c2nn(CC(=O)c3ccccc3)c3[n+]2CCCCC3)[n+]2c1CCCCC2)c1ccccc1 | 99 | / | 110 | 6 | 25 | / | / | /
COc1ccc(CCNS(=O)(=O)CC23CCC(CC2=O)C3(C)C)cc1OC (stereo unspecified) | 114 | -1 | 118 | 29* | -16 | 101 | 0 | 103
Cc1cc2nncn2c2ccccc12 | 78*[inhibitor] | -7 | 84 | -6 | 0 | 104 | 3 | 102
CC1CN(C(=O)CSc2nnc(CNC(=O)c3ccc(S(=O)(=O)N(C)C)cc3)o2)CC(C)O1 (stereo unspecified) | 102 | 7 | 106 | 4 | -19 | / | / | /
CC(C)N(Cc1nccn1C)C(=O)CC1C(=O)NCCN1Cc1ccc(F)c(F)c1 (stereo unspecified) | 103 | -4 | 110 | 11 | -4 | / | / | /
O=C(Cn1cnc([N+](=O)[O-])n1)N/N=C/c1ccccc1O | 101 | -8 | 102 | 7 | 3 | / | / | /
Cc1ccc(Cn2cccc2C2=NC(C)CO2)cc1 (stereo unspecified) | 125* | 3 | 114 | 5 | 1 | 134 | 19 | 110
COc1ccc(NS(=O)(=O)CC23CCC(CC2=O)C3(C)C)cc1 (stereo unspecified) | 96 | -3 | 101 | 5 | -11 | / | / | /
COc1ccc(CNCCNC(=O)c2ccco2)c(OC)c1OC | 127* | 0 | 114 | 6 | 2 | 103 | 3 | 102
CCN(CCNC(=O)C1CCN(Cc2nc(-c3ccc(Cl)cc3)oc2C)CC1)c1ccccc1 | 107 | -10 | 163* | 15 | 44* | 151 | 33 | 110
CCOc1ncccc1C(=O)NNC(=O)c1csc(N2CCOCC2)n1 | / | 6 | / | / | / | / | / | /
COc1ccc(NC(=O)N(Cc2cc3cc(C)ccc3[nH]c2=O)CC2CCCO2)cc1 (stereo unspecified) | 130* | -10 | 119 | 30 | -33 | -4.0*[inhibitor] | -2 | 86
O=C1CCCC(O)=C1N=Nc1ccc(C(=O)O)cc1 | 102 | -19 | 104 | 4 | -6 | / | / | /
COc1cccc(NC(=O)CCCn2c(=O)[nH]c3ccccc3c2=O)c1 | 97 | -10 | 97 | -4 | -6 | / | / | /
COc1ccc(-c2sc(Nc3ccccc3)n[n+]2-c2ccc(F)cc2)c(C)c1C | 110 | 0 | 141* | 37* | -12 | 120 | 10 | 99
